Results taken from PubChem BioAssay (NCI).
This is part of a sample that, as a whole, favours compounds with a hit. Of some 79,000 tested, about 15% had one in any assay. Values without a mark were called inactive. No stated cut-off is given here; in the data, active means growth inhibition above about 70%; inactive means the rest.

Test: NCI Yeast Anticancer Drug Screen. Data for the rad50 strain (AID 155);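 further: 0% = growth of vehicle-only cultures of the same strain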
Details: S. cerevisiae rad50 strain growth inhibition; at 50.0 µM; active compounds read high
In short: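 Growth of the mutant yeast was measured after compound exposure and referenced to vehicle-treated cultures.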

SMILES	growth inhibition [%]
O=C(/C=C/C(=O)c1ccccc1)c1ccccc1	41.8
CCCCCCCO	-11
CCCOC(=O)C(O)c1ccccc1 (configuration not stated)	16.2
O=C(O)/C=C/c1ccc2c(c1)CCC2	28.6
Nc1nc(OCc2ccccc2)c2[nH]cnc2n1	-15.3
COc1cccc(COC(=O)Nc2ccccc2)c1OC	29.9
Cc1ccc(C(=O)c2ccccc2)c(C)c1	8.65
CCCCC(O)c1ccccc1 (configuration not stated)	-16.6
NC(N)=Nc1cc2ccccc2c2ccccc12	-1.2
CCOc1ccc(I)cc1	10.9
O=S(=O)(O)c1cc(O)c2c(N=Cc3ccccc3O)c(S(=O)(=O)O)ccc2c1	5.15
OCCN1CCOCC1	31.9
Cc1cc(N)ccc1-c1ccc(N)cc1C	-3
NCCC(=O)c1ccc(Cl)cc1	45.4
Cc1cc(C)c(N)c(S(=O)(=O)O)c1	-0.7
c1ccc(Cc2ccccc2)cc1	12.8
COC(=O)c1cccnc1	6.65
COc1cc(C(=O)NC(=S)Nc2ccc3ccccc3c2)cc(OC)c1OC	11.3
COC(=O)c1cccc(Br)c1	-4.4
C=C[Si](OC(C)=O)(OC(C)=O)OC(C)=O	27.2

SMILES	growth inhibition [%]
CCOC(=O)CSc1c([N+](=O)[O-])ncn1C	4.9
O=C(NCCNC(=O)c1ccc(Cl)cc1Cl)c1ccc(Cl)cc1Cl	-9.25
COC(=O)CCCCC1=CCC2C(=O)C=C(O)C2C1 (configuration not stated)	-13.3
O=C1Cc2ccccc2C(=O)O1	25.9
O=c1cc(-c2ccccc2)[nH]c(=S)[nH]1	-13.4
O=C(O)c1cc([N+](=O)[O-])ccc1Cl	27.9
CCN1C(=O)/C(=C/C=C/N(C)c2ccccc2)SC1=S	0.9
CN(C)c1nc2c([nH]1)c(=O)n(C)c(=O)n2C	22.4
COc1ncnc2c1cnn2C	7.6
CC1(O)CCCCC1O (configuration not stated)	-8.1
CCc1ccc(/C(C#N)=C/C=C/c2ccccc2)cc1	8.9
C=CCOC(=O)C(=O)OCC=C	18.8
CCCCCCCCCCCCCCCCC1CC(=O)OC1=O (configuration not stated)	-4.35
CC(=O)OCC(=O)[C@@]1(O)CC[C@H]2[C@@H]3CC[C@@H]4C[C@H](O)CC[C@]4(C)[C@H]3C(=O)C[C@@]21C	19.7
COC1=CC(=O)c2nc(Cl)ccc2C1=O	29
Cc1cc(=O)[nH]c(NN=C2CCCC2)n1	-27.9
CSc1[nH]c(=O)ncc1F	4.15
CCC(C)(C)C1CCC(O)CC1 (configuration not stated)	10.2
S=c1nn[nH]c2ccccc12	17.4

Test: NCI Yeast Anticancer Drug Screen. Data for the mec2-1 strain (AID 157)
Details: S. cerevisiae mec2-1 strain, at 50.0 µM, active compounds read high
In short: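 Test agents were screened against the mec2-1 yeast strain, with defined DNA repair or cell cycle alteration. Growth was scored as inhibition against vehicle-only controls.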

SMILES	growth inhibition [%]
CCCCCCCO	-17.9
CCCOC(=O)C(O)c1ccccc1 (configuration not stated)	-6.25
O=C(O)/C=C/c1ccc2c(c1)CCC2	18.1
Nc1nc(OCc2ccccc2)c2[nH]cnc2n1	-0.15
COc1cccc(COC(=O)Nc2ccccc2)c1OC	21.4
Cc1ccc(C(=O)c2ccccc2)c(C)c1	-1.75
CCCCC(O)c1ccccc1 (configuration not stated)	-4.15
NC(N)=Nc1cc2ccccc2c2ccccc12	-7.15
CCOc1ccc(I)cc1	11.8
O=S(=O)(O)c1cc(O)c2c(N=Cc3ccccc3O)c(S(=O)(=O)O)ccc2c1	-9.6
OCCN1CCOCC1	-2.05
Cc1cc(N)ccc1-c1ccc(N)cc1C	-6.45
NCCC(=O)c1ccc(Cl)cc1	-10.4
Cc1cc(C)c(N)c(S(=O)(=O)O)c1	-6.45
c1ccc(Cc2ccccc2)cc1	39.2
COC(=O)c1cccnc1	-3.85
COc1cc(C(=O)NC(=S)Nc2ccc3ccccc3c2)cc(OC)c1OC	2.6
COC(=O)c1cccc(Br)c1	1.5
C=C[Si](OC(C)=O)(OC(C)=O)OC(C)=O	-13.2

SMILES	growth inhibition [%]
CCOC(=O)CSc1c([N+](=O)[O-])ncn1C	0.5
O=C(NCCNC(=O)c1ccc(Cl)cc1Cl)c1ccc(Cl)cc1Cl	-10.8
COC(=O)CCCCC1=CCC2C(=O)C=C(O)C2C1 (configuration not stated)	13.1
O=C1Cc2ccccc2C(=O)O1	-16.5
O=c1cc(-c2ccccc2)[nH]c(=S)[nH]1	-11.9
O=C(O)c1cc([N+](=O)[O-])ccc1Cl	11.2
CCN1C(=O)/C(=C/C=C/N(C)c2ccccc2)SC1=S	-13.3
CN(C)c1nc2c([nH]1)c(=O)n(C)c(=O)n2C	-15.2
COc1ncnc2c1cnn2C	3.6
CC1(O)CCCCC1O (configuration not stated)	-37.6
CCc1ccc(/C(C#N)=C/C=C/c2ccccc2)cc1	-12.2
C=CCOC(=O)C(=O)OCC=C	30.6
CCCCCCCCCCCCCCCCC1CC(=O)OC1=O (configuration not stated)	-12.2
CC(=O)OCC(=O)[C@@]1(O)CC[C@H]2[C@@H]3CC[C@@H]4C[C@H](O)CC[C@]4(C)[C@H]3C(=O)C[C@@]21C	7.15
COC1=CC(=O)c2nc(Cl)ccc2C1=O	9.95
Cc1cc(=O)[nH]c(NN=C2CCCC2)n1	-52.5
CSc1[nH]c(=O)ncc1F	4.1
CCC(C)(C)C1CCC(O)CC1 (configuration not stated)	6.6
S=c1nn[nH]c2ccccc12	22.6
